Source: PubChem BioAssay
Shown are actives, neighbours in structure and some others; about 4% of the full set was active somewhere.
CF NFkB inh: blocks PAF-induced NF-kB reporter in cystic fibrosis cells | actives 0.86% (n = 360,000) | KKLEB NF-kB-GFP reporter, GFP fluorescence overnight | inhibition, % at 5 µM;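 active = at least 50% inhibition at 5 µM, scaled per plate between neutral and stimulator controls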;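 also: PAF is a Pseudomonas aeruginosa culture filtrate used as stimulus; plate controls were PAF-stimulated DMSO wells for no effect and unstimulated DMSO wells for full effect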
Peg3 promoter: inhibitors of Peg3 promoter | inhibition, % at 20 µM | AID 588405 | HeLa PEG-Prom luciferase reporter, luminescence, overnight | actives 1.7% (n = 360,000);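 active = inhibition of at least 50% at 20 µM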
TROY signal inh: inhibitors of TROY-dependent NF-kB signaling. inhibition, % at 10 µM. AID 1347056. actives 0.98% (n = 360,000). Q293 LMP1-TROYcd NF-kB luciferase reporter, 4 h;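 active = compounds whose plate-normalised and pattern-corrected inhibition of the luciferase reporter signal at the single screening dose is 50% or more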
HIF-2a inh: blocks HIF-2a reporter activity; 786-0 RCC cells HIF-2a reporter, luciferase luminescence, overnight; inhibition, % at 18.8 µM; actives 0.72% (n = 360,000);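 active = inhibition of the luminescence signal of 40% or more relative to plate controls, in a single-dose primary screen at 18.75 µM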
KKLEB tox: CF airway cell cytotoxicity counter-screen | KKLEB CF airway cells viability, ATPlite luminescence, overnight; active compounds read low; cells stimulated with P. aeruginosa culture filtrate | activity change (cytotoxicity), % at 5 µM | actives 0.36% (n = 360,000) | AID 602141;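 active = corrected activity change at or below -50% at 5 µM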
TWEAK-Fn14 inh: blocks TWEAK-Fn14 interaction in a reporter cell assay; TWEAK-stimulated Fn14 reporter cells, luciferase luminescence, 8 h; inhibition, % at 10 µM; actives 2% (n = 360,000); AID 1159606; in the data active = inhibition above about 50%
Active calls of the source: *.

Screening Nc1c(C(=O)NCc2ccco2)c2nc3ccccc3nc2n1CCc1ccccc1F returned CF NFkB inh 11, Peg3 promoter 42, TROY signal inh 54*, HIF-2a inh -48, KKLEB tox -16 and TWEAK-Fn14 inh 44.
`CCOC(=O)c1cc(NC(=O)NC2CCCCC2)c(C)nc1C` gave CF NFkB inh -3, Peg3 promoter 20, TROY signal inh 4, HIF-2a inh 10, KKLEB tox 5 and TWEAK-Fn14 inh 109*.
NC(Cc1ccc(F)cc1)c1csc(Nc2cc(NCc3ccco3)ncn2)n1 (centres undefined) was read as CF NFkB inh 23, Peg3 promoter 70*, TROY signal inh 4, HIF-2a inh 14, KKLEB tox -21 and TWEAK-Fn14 inh 1.
COC(=O)c1ccc(C(=O)NC(=S)Nc2nc3c(s2)CC(C)CC3)cc1 (centres undefined) was read as CF NFkB inh 29, Peg3 promoter -54, TROY signal inh 93*, HIF-2a inh -89, KKLEB tox -29 and TWEAK-Fn14 inh 109*.
For Cc1ccc(Nc2nc(CSc3nnc(-c4ccc(F)cc4)n3C)cs2)cc1 the results were CF NFkB inh 10, Peg3 promoter -277, TROY signal inh 59*, HIF-2a inh -187, KKLEB tox -22 and TWEAK-Fn14 inh 64*.
COc1ccc(C[C@H]2CN3C(=NC[C@@H]3Cc3ccccc3)N2CCNC(=O)c2ccc(C)c(Br)c2)cc1 was read as CF NFkB inh 27, Peg3 promoter 97*, TROY signal inh -6, HIF-2a inh 2, KKLEB tox -33 and TWEAK-Fn14 inh -23.
Screening COc1ccc(C(CCN2CCCC(C)C2)c2c(OC)cc(OC)c3c(-c4ccccc4)cc(=O)oc23)cc1 (centres undefined) returned CF NFkB inh 3, Peg3 promoter 65*, TROY signal inh -8, HIF-2a inh 10, KKLEB tox -14 and TWEAK-Fn14 inh -21.
COc1cc(CCCN2CCNC[C@@H]2c2ccccc2)cc(OC)c1OC was read as CF NFkB inh -23, Peg3 promoter -17, TROY signal inh -24, HIF-2a inh 6, KKLEB tox -3 and TWEAK-Fn14 inh 7.
COc1cccc(CN(C)C(=O)c2ccc(OCC(=O)Nc3cccc(C(F)(F)F)c3)c(OC)c2)c1 was read as CF NFkB inh -10, Peg3 promoter 15, TROY signal inh 40, HIF-2a inh -18, KKLEB tox -8 and TWEAK-Fn14 inh 61*.
Screening O=C(Nc1ccccn1)c1csc2c1CCCC2 returned CF NFkB inh -14, Peg3 promoter -242, TROY signal inh -52, HIF-2a inh -143, KKLEB tox 0 and TWEAK-Fn14 inh -22.
`Cc1ccc(S(=O)(=O)N2CCOC2CNC(=O)C(=O)NCc2ccccc2)cc1` (centres undefined) gave CF NFkB inh 3, Peg3 promoter 9, TROY signal inh 10, HIF-2a inh 13, KKLEB tox -14 and TWEAK-Fn14 inh 2.
Screening CCN(CC)C(=O)C1CCCN(Cc2ccc(OC)c(C)c2C)C1 (centres undefined) returned CF NFkB inh -4, Peg3 promoter 7, TROY signal inh 0, HIF-2a inh 1, KKLEB tox 4 and TWEAK-Fn14 inh 4.
Cc1ccc(C2NS(=O)(=O)N=C2N)cc1 (centres undefined) was read as CF NFkB inh -3, Peg3 promoter -1, TROY signal inh 23, HIF-2a inh 3, KKLEB tox 1 and TWEAK-Fn14 inh -6.
For CC(=O)Oc1ccc(C23c4ccccc4C2(OC(C)=O)c2cc(OC(C)=O)ccc23)cc1 (centres undefined) the results were CF NFkB inh 42, Peg3 promoter 34, TROY signal inh 34, HIF-2a inh -23, KKLEB tox -11 and TWEAK-Fn14 inh 89*.
COc1ccc(Cc2[nH]n3c(=O)cc(C(C)C)nc3c2-c2ccccc2)cc1 was read as CF NFkB inh 9, Peg3 promoter 52*, TROY signal inh 34, HIF-2a inh 22, KKLEB tox -6 and TWEAK-Fn14 inh 15.
For O=C(COc1ccccc1)NC(=S)N1CCc2ccccc21 the results were CF NFkB inh -5, Peg3 promoter -91, TROY signal inh -12, HIF-2a inh -123, KKLEB tox 1 and TWEAK-Fn14 inh -11.
Screening CC(=O)c1c(C)n(-c2ccc(Br)cc2)c2ccc(O)cc12 returned CF NFkB inh 45, Peg3 promoter 12, TROY signal inh 11, HIF-2a inh 28, KKLEB tox 10 and TWEAK-Fn14 inh 37.
For COc1cccc(-c2nc(OC(C)C)c3ccccc3n2)c1 the results were CF NFkB inh -7, Peg3 promoter -3, TROY signal inh -35, HIF-2a inh -9, KKLEB tox -2 and TWEAK-Fn14 inh 0.
For Cc1nc2ccccc2c(N)c1C(=O)/C=C/c1ccccc1 the results were CF NFkB inh -14, Peg3 promoter 72*, TROY signal inh 22, HIF-2a inh -10, KKLEB tox -12 and TWEAK-Fn14 inh 34.
`C/C(=C\c1cccc(Br)c1)C(=O)c1c(C)cc(C)[nH]c1=O` gave CF NFkB inh 10, Peg3 promoter 30, TROY signal inh 33, HIF-2a inh 20, KKLEB tox 4 and TWEAK-Fn14 inh 41.
COc1ccc(CN(C)C(=O)Cn2ccsc2=N)cc1OC was read as CF NFkB inh 1, Peg3 promoter -20, TROY signal inh -6, HIF-2a inh -14, KKLEB tox 6 and TWEAK-Fn14 inh 13.
Screening O=C(/C=C/c1cccs1)Nc1scc(-c2ccccc2)c1C(=O)O returned CF NFkB inh -20, Peg3 promoter -126, TROY signal inh 15, HIF-2a inh -142, KKLEB tox 8 and TWEAK-Fn14 inh 60*.
Cc1ccc(F)cc1N=Cc1c(O)c2ccccc2oc1=O was read as CF NFkB inh 22, Peg3 promoter -13, TROY signal inh 39, HIF-2a inh -73, KKLEB tox -8 and TWEAK-Fn14 inh 19.
For CCOCc1c(C(=O)NC2=Nc3ccccc3NC(CC)=C2C(=O)OCC)oc2ccccc12 the results were CF NFkB inh 86*, Peg3 promoter 66*, TROY signal inh 17, HIF-2a inh -9, KKLEB tox -99* and TWEAK-Fn14 inh 23.
For CCOC(=O)c1sc(NC(=O)c2cc(-c3ccccc3C)nc3ccccc23)c(C#N)c1C the results were CF NFkB inh 48, Peg3 promoter 42, TROY signal inh 69*, HIF-2a inh 8, KKLEB tox -35 and TWEAK-Fn14 inh 63*.
For CCOc1ccccc1CN1C(=O)C2(OCCO2)c2ccccc21 the results were CF NFkB inh -23, Peg3 promoter 0, TROY signal inh 11, HIF-2a inh 18, KKLEB tox 1 and TWEAK-Fn14 inh 3.
